# Compounds without any hit were thinned out: in the full panel of roughly 79,000, 15% have a hit. Unmarked numbers belong to inactive results. The source made the active and inactive calls. Cut-off read from the data, not from the text of the source: active = growth inhibition above about 70%; inactive = the rest.
# Columns and labels:
# [1] = NCI Yeast Anticancer Drug Screen. Data for the rad52 strain (AID 147);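 note: 0% = growth of vehicle-treated control cultures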; conditions: S. cerevisiae rad52 mutant growth inhibition, stronger effect = higher value
# Summary of the method: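 The repair-mutant yeast strain was incubated with compounds, then growth was read and inhibition derived relative to vehicle.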
# [2] = NCI Yeast Anticancer Drug Screen. Data for the wt1 strain (AID 149);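 note: 0% = growth of vehicle-treated wt1 cultures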; conditions: S. cerevisiae wt1 strain (SPY 50644) growth inhibition, stronger effect = higher value
# Summary of the method: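 Compounds are added to wt1 yeast cultures. Growth is then measured. Inhibition is expressed relative to vehicle-treated controls.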
# [3] = NCI Yeast Anticancer Drug Screen. Data for the rad50EPP+ strain (AID 151);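 note: 0% = growth of vehicle-treated control cultures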; conditions: S. cerevisiae rad50 mutant strain, stronger effect = higher value
# Summary of the method: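 Vehicle-normalised growth inhibition; rad50EPP+ yeast strain, altered in DNA damage repair, compound-treated.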
# [4] = NCI Yeast Anticancer Drug Screen. Data for the mgt1 strain (AID 153); conditions: S. cerevisiae mgt1 mutant growth inhibition, stronger effect = higher value
# Summary of the method: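 Vehicle-normalized growth inhibition is determined in mgt1 yeast, a strain selected for a defined alteration in DNA repair or cell cycle control.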
# [5] = NCI Yeast Anticancer Drug Screen. Data for the rad50 strain (AID 155);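 note: 0% = growth of vehicle-only cultures of the same strain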; conditions: S. cerevisiae rad50 strain growth inhibition, stronger effect = higher value
# Summary of the method: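 Inhibition values express reduced yeast growth in compound-treated cultures relative to vehicle-treated controls.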
# [6] = NCI Yeast Anticancer Drug Screen. Data for the mec2-1 strain (AID 157); conditions: S. cerevisiae mec2-1 strain, stronger effect = higher value
# Summary of the method: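 Mutant yeast (mec2-1) grown with compound; growth inhibition relative to vehicle control reported.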
# [7] = NCI Yeast Anticancer Drug Screen. Data for the rad14 strain (AID 159);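 note: 0% = growth of vehicle-treated control cultures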; conditions: S. cerevisiae rad14 strain growth inhibition, stronger effect = higher value
# Summary of the method: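 A mutant yeast strain defective in DNA damage repair is treated with compound; inhibition of its growth is scored against untreated, vehicle-exposed cultures.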
# [8] = NCI Yeast Anticancer Drug Screen. Data for the sgs1 mgt1 strain (AID 161);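 note: 0% = growth of cultures given vehicle only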; conditions: S. cerevisiae sgs1 mgt1 strain, stronger effect = higher value
# Summary of the method: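 Percent growth inhibition was derived by comparing compound-exposed mutant yeast with vehicle-exposed cultures. The strain carries alterations in DNA damage repair.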
# [9] = NCI Yeast Anticancer Drug Screen. Data for the CLN2oe strain (AID 163);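 note: 0% = growth of vehicle-only control cultures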; conditions: S. cerevisiae CLN2oe strain, stronger effect = higher value
# Summary of the method: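 Compounds are applied to yeast harbouring a defined cell-cycle control change; reduced growth compared with vehicle-treated controls gives the value.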
# [10] = NCI Yeast Anticancer Drug Screen. Data for the cln2 rad14 strain (AID 165);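 note: 0% = growth equal to vehicle treated cultures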; conditions: S. cerevisiae cln2 rad14 strain, stronger effect = higher value
# Summary of the method: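 Readout is yeast growth inhibition versus vehicle-treated controls, using a strain with cln2 and rad14 alterations exposed to compound.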
# [11] = NCI Yeast Anticancer Drug Screen. Data for the bub3 strain (AID 167); conditions: S. cerevisiae bub3 mutant strain, stronger effect = higher value
# Summary of the method: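 Steps: expose the mutant yeast strain to compound; grow alongside vehicle-treated cultures; measure growth; express inhibition against the vehicle cultures.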
# [12] = NCI Yeast Anticancer Drug Screen. Data for the wt2 strain (AID 169);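 note: 0% = growth of vehicle-treated yeast cultures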; conditions: S. cerevisiae wt2 strain growth inhibition, stronger effect = higher value
# Summary of the method: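 Against vehicle-treated controls, the growth of yeast exposed to each compound was compared, and the inhibition was recorded.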
# [13] = NCI Yeast Anticancer Drug Screen. Data for the sgs1 strain (AID 173);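 note: 0% = growth of vehicle-only control cultures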; conditions: S. cerevisiae sgs1 mutant, stronger effect = higher value
# Summary of the method: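 Each compound was added to cultures of the altered yeast strain. Growth was recorded, and inhibition was derived by comparison with vehicle controls.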
# [14] = NCI Yeast Anticancer Drug Screen. Data for the mlh1 rad18 strain (AID 175); conditions: S. cerevisiae mlh1 rad18 strain growth inhibition, stronger effect = higher value
# Summary of the method: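 Genetically defined yeast (DNA repair-deficient) exposed to compounds; growth inhibition determined relative to vehicle.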
# [15] = at 5.0 µM (retest, dose inferred, filed as 0.5)
# [16] = at 50.0 µM (retest, dose inferred, filed as 5.0)
smiles,measurement,setting,value
Nc1ncncc1C(C1=C(O)COC1=O)C1=C(O)COC1=O,growth inhibition,[1]; at 1.2 µM,2%
same,growth inhibition,[1]; at 3.7 µM,-1%
same,growth inhibition,[1]; at 11.0 µM,-1%
same,growth inhibition,[1]; at 33.0 µM,-2%
same,growth inhibition,[1]; at 100.0 µM,0%
same,growth inhibition,[2]; at 1.2 µM,1%
same,growth inhibition,[2]; at 3.7 µM,4%
same,growth inhibition,[2]; at 11.0 µM,-3%
same,growth inhibition,[2]; at 33.0 µM,0%
same,growth inhibition,[2]; at 100.0 µM,1%
same,growth inhibition,[3]; at 1.2 µM,6%
same,growth inhibition,[3]; at 3.7 µM,10%
same,growth inhibition,[3]; at 11.0 µM,10%
same,growth inhibition,[3]; at 33.0 µM,6%
same,growth inhibition,[3]; at 100.0 µM,2%
same,growth inhibition,[4]; at 1.2 µM,-2%
same,growth inhibition,[4]; at 3.7 µM,-4%
same,growth inhibition,[4]; at 11.0 µM,-6%
same,growth inhibition,[4]; at 33.0 µM,-2%
same,growth inhibition,[4]; at 100.0 µM,-2%
same,growth inhibition,[5]; at 1.2 µM,2%
same,growth inhibition,[5]; at 3.7 µM,2%
same,growth inhibition,[5]; [15],-10%
same,growth inhibition,[5]; at 11.0 µM,-2%
same,growth inhibition,[5]; at 33.0 µM,0%
same,growth inhibition,[5]; [16],15%
same,growth inhibition,[5]; at 50.0 µM,8.05%
same,growth inhibition,[5]; at 100.0 µM,1%
same,growth inhibition,[6]; at 1.2 µM,4%
same,growth inhibition,[6]; at 3.7 µM,7%
same,growth inhibition,[6]; [15],-15%
same,growth inhibition,[6]; at 11.0 µM,8%
same,growth inhibition,[6]; at 33.0 µM,8%
same,growth inhibition,[6]; [16],-16%
same,growth inhibition,[6]; at 50.0 µM,5.95%
same,growth inhibition,[6]; at 100.0 µM,0%
same,growth inhibition,[7]; at 1.2 µM,-2%
same,growth inhibition,[7]; at 3.7 µM,-4%
same,growth inhibition,[7]; at 11.0 µM,-2%
same,growth inhibition,[7]; at 33.0 µM,-5%
same,growth inhibition,[7]; at 100.0 µM,-2%
same,growth inhibition,[8]; [15],-10%
same,growth inhibition,[8]; [16],13%
same,growth inhibition,[8]; at 50.0 µM,8%
same,growth inhibition,[9]; at 1.2 µM,-7%
same,growth inhibition,[9]; at 3.7 µM,-16%
same,growth inhibition,[9]; at 11.0 µM,-6%
same,growth inhibition,[9]; at 33.0 µM,-8%
same,growth inhibition,[9]; at 100.0 µM,-8%
same,growth inhibition,[10]; [15],-5%
same,growth inhibition,[10]; [16],0%
same,growth inhibition,[10]; at 50.0 µM,35.1%
same,growth inhibition,[11]; at 1.2 µM,-2%
same,growth inhibition,[11]; at 3.7 µM,-1%
same,growth inhibition,[11]; [15],1%
same,growth inhibition,[11]; at 11.0 µM,-1%
same,growth inhibition,[11]; at 33.0 µM,-2%
same,growth inhibition,[11]; [16],19%
same,growth inhibition,[11]; at 50.0 µM,-6.55%
same,growth inhibition,[11]; at 100.0 µM,-8%
same,growth inhibition,[12]; at 1.2 µM,1%
same,growth inhibition,[12]; at 3.7 µM,1%
same,growth inhibition,[12]; at 11.0 µM,-1%
same,growth inhibition,[12]; at 33.0 µM,0%
same,growth inhibition,[12]; at 100.0 µM,1%
same,growth inhibition,[13]; at 1.2 µM,3%
same,growth inhibition,[13]; at 3.7 µM,3%
same,growth inhibition,[13]; at 11.0 µM,3%
same,growth inhibition,[13]; at 33.0 µM,2%
same,growth inhibition,[13]; at 100.0 µM,-1%
same,growth inhibition,[14]; [15],2%
same,growth inhibition,[14]; [16],57%
same,growth inhibition,[14]; at 50.0 µM,4.8%
CC1CCN(CCC(=O)c2ccc(Cl)cc2)CC1,growth inhibition,[1]; at 1.2 µM,4%
same,growth inhibition,[1]; at 3.7 µM,8%
same,growth inhibition,[1]; at 11.0 µM,28%
same,growth inhibition,[1]; at 33.0 µM,41%
same,growth inhibition,[1]; at 100.0 µM,53%
same,growth inhibition,[2]; at 1.2 µM,-1%
same,growth inhibition,[2]; at 3.7 µM,-1%
same,growth inhibition,[2]; at 11.0 µM,-1%
same,growth inhibition,[2]; at 33.0 µM,7%
same,growth inhibition,[2]; at 100.0 µM,16%
same,growth inhibition,[3]; at 1.2 µM,-1%
same,growth inhibition,[3]; at 3.7 µM,-1%
same,growth inhibition,[3]; at 11.0 µM,-1%
same,growth inhibition,[3]; at 33.0 µM,-2%
same,growth inhibition,[3]; at 100.0 µM,-7%
same,growth inhibition,[4]; at 1.2 µM,-1%
same,growth inhibition,[4]; at 3.7 µM,4%
same,growth inhibition,[4]; at 11.0 µM,20%
same,growth inhibition,[4]; at 33.0 µM,35%
same,growth inhibition,[4]; at 100.0 µM,52%
same,growth inhibition,[5]; at 1.2 µM,12%
same,growth inhibition,[5]; at 3.7 µM,19%
same,growth inhibition,[5]; [15],5%
same,growth inhibition,[5]; at 11.0 µM,32%
same,growth inhibition,[5]; at 33.0 µM,52%
same,growth inhibition,[5]; [16],36%
same,growth inhibition,[5]; at 50.0 µM,77.5% (active)
same,growth inhibition,[5]; at 100.0 µM,56%
same,growth inhibition,[6]; at 1.2 µM,0%
same,growth inhibition,[6]; at 3.7 µM,1%
same,growth inhibition,[6]; [15],9%
same,growth inhibition,[6]; at 11.0 µM,3%
same,growth inhibition,[6]; at 33.0 µM,17%
same,growth inhibition,[6]; [16],37%
same,growth inhibition,[6]; at 50.0 µM,29.1%
same,growth inhibition,[6]; at 100.0 µM,27%
same,growth inhibition,[7]; at 1.2 µM,19%
same,growth inhibition,[7]; at 3.7 µM,36%
same,growth inhibition,[7]; at 11.0 µM,33%
same,growth inhibition,[7]; at 33.0 µM,39%
same,growth inhibition,[7]; at 100.0 µM,45%
same,growth inhibition,[8]; [15],16%
same,growth inhibition,[8]; [16],50%
same,growth inhibition,[8]; at 50.0 µM,75.5% (active)
same,growth inhibition,[9]; at 1.2 µM,8%
same,growth inhibition,[9]; at 3.7 µM,17%
same,growth inhibition,[9]; at 11.0 µM,36%
same,growth inhibition,[9]; at 33.0 µM,49%
same,growth inhibition,[9]; at 100.0 µM,55%
same,growth inhibition,[10]; [15],14%
same,growth inhibition,[10]; [16],45%
same,growth inhibition,[10]; at 50.0 µM,73.6% (active)
same,growth inhibition,[11]; at 1.2 µM,1%
same,growth inhibition,[11]; at 3.7 µM,6%
same,growth inhibition,[11]; [15],18%
same,growth inhibition,[11]; at 11.0 µM,11%
same,growth inhibition,[11]; at 33.0 µM,24%
same,growth inhibition,[11]; [16],50%
same,growth inhibition,[11]; at 50.0 µM,81.7% (active)
same,growth inhibition,[11]; at 100.0 µM,31%
